The entries come from a sample that favours hits as a whole.
FBPA Giardia inh – blocks Giardia fructose-bisphosphate aldolase activity | Potency, µM (doses to about 59.6 µM), without a hit: at the top dose activity, negative = inhibition, most hits filed as inhibitors | AID 2451 | A8B2U2 | 290,000 tested, 0.71% active | purified Giardia FBPA; also: potency is read from the fitted curve at half-maximal effect; % is scaled to controls: 0 for no effect and ±100 for the full control effect; nearly all actives have a fitted effect of over 55% in size
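40 nM FBPA preincubated 10 min at RT with compound (up to 57.5 uM final), then substrate plus GAPDH/TPI/NAD/arsenate coupling and diaphorase/resazurin added. Fluorescence read after 20 min at RT, 525/598 nm.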
LmPK inhibitor – inhibitors of Leishmania mexicana pyruvate kinase | 290,000 tested, 0.37% active | AID 1721 | purified LmPK, Kinase-Glo ATP luminescence, 1 h | Potency, µM (series often up to 57.5 µM), for the others: top-dose activity change, negative = inhibition, actives largely listed as inhibitors; also: potency is read from the fitted curve at half-maximal effect; % is scaled to controls: 0 for no effect and ±100 for the full control effect
Target sequence (Q27686 whole entry, looked up): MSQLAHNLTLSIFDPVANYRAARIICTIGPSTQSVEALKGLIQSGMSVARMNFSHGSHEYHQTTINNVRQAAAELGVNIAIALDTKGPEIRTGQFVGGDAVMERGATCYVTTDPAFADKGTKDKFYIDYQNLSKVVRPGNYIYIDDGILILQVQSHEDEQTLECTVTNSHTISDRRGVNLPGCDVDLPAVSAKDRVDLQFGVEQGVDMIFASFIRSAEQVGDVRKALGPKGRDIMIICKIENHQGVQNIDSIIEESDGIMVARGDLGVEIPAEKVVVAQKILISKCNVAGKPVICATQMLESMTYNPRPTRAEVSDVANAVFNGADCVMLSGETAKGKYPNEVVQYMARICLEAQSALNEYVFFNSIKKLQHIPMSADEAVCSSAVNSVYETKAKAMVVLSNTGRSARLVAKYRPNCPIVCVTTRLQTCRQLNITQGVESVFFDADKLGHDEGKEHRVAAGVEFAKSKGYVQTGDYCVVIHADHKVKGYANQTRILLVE
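Kinase-Glo luminescence read after 1 h RT reaction of 0.1 nM LmPK with 0.5 mM PEP and 0.1 mM ADP. Activity scaled between uninhibited and enzyme-free controls.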
Sm TGR block – blocks Schistosoma mansoni thioredoxin glutathione reductase; Potency, µM (titrated, usually from 114 µM), inactives show at the top dose activity change, negative = inhibition, hits mostly inhibitors; 360,000 tested, 3% active; purified TGR, DTNB reduction, TNB absorbance 405 nm; AID 485364; Q962Y6; also: potency is read from the fitted curve at half-maximal effect; % is scaled to controls: 0 for no effect and ±100 for the full control effect; nearly all actives have a fitted effect of over 60% in size
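Kinetic colorimetric format: TGR-catalysed, NADPH-driven DTNB reduction monitored via TNB absorbance. Enzyme dispensed at 20 nM; compound exposure 15 min at room temperature before reaction start.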
Tb PYK inh – blocks Trypanosoma brucei pyruvate kinase; Q57TT1; TbPYK enzyme, Kinase-Glo Plus ATP luminescence, 45 min; Potency, µM (highest dose often 76.8 µM), without a hit: at the highest dose activity, negative = inhibition, usual class: inhibitors; 410,000 tested, 0.12% active; AID 624173; also: potency is read from the fitted curve at half-maximal effect; % is scaled to controls: 0 for no effect and ±100 for the full control effect; nearly all actives have a fitted effect of over 50% in size
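Readout: single end-point luminescence (Kinase-Glo Plus, 10 min). Reaction conditions were TbPYK/substrate plus 130 uM ADP, 45 min at RT, pH 7.2 TEA buffer. No-enzyme wells served as controls, and data were normalized before concentration-response fitting.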
Shiga inhibitor – inhibitors of Shiga toxin in Vero cells. Vero cells, Shiga toxin protein synthesis inhibition reporter. inhibition, % at 38.7 µM. 290,000 tested, 9.2% active. AID 2315; in the data active = inhibition mostly above about 28%, no sharp cut-off; inactive = mostly below about 43%; also: 0% is about no effect
Cycloheximide cs – counter-screen for Shiga toxin inhibitors: cycloheximide protein synthesis inhibition | cell reporter, cycloheximide protein synthesis inhibition counterscreen | max response, % | 300,000 tested, 12% active; in the data active = max response mostly above about 13%, no sharp cut-off; inactive = mostly below about 14%; also: read at 38.3 µM for the half of the compounds with a filed dose; 0% is about no effect
Starred values were filed as active, the others as inactive; ? = inconclusive; / = no result given; + = active, no number; ! = a repeat was not active; [ ] = dose if it differs, or a comment. Unless noted, calls follow the shape of the dose curve; as a rule, active = well fitted curve in the direction sought with a large enough effect; inconclusive = small, poorly fitted or top-dose-only effect, or another doubt; inactive = no such curve, though single readings can be large; an effect the other way counts as inactive or inconclusive.

SMILES	FBPA Giardia inh	LmPK inhibitor	Sm TGR block	Tb PYK inh	Shiga inhibitor	Cycloheximide cs
C[n+]1cccc(C(=O)N/N=C/c2ccc3c(c2)OCO3)c1	-20%	-6%	-4%	2%	-6	-6
Cc1cc(Cl)ccc1OCC(=O)NC1CCCC1	0%	11%	2%	0%	37	34*
CC(C)C[C@@H](CC(=O)N[C@H](CC(=O)N[C@@H]1CCNC[C@H]1C(=O)N[C@H](CC(=O)N[C@@H](CCC(=O)O)CC(=O)O)CC(C)C)C(C)C)NC(=O)[C@@H]1CNCC[C@H]1N	-25%	/	/	/	/	/
CSc1nc(-c2ccc(Cl)cc2)c(C#N)c(=O)[nH]1	11%	0%	/	-3%	-2	-2
COc1ccccc1OCC(=O)Nc1ncc(C)s1	/	/	-6%	1%	/	/
O=C(O)c1[nH]c2ccc(Cl)cc2c1CC(=O)N1CCN(C(=O)c2ccco2)CC1	8%	24%	22µM*	-14%	-6	-3
CCCCNC(=S)N/N=C/c1cccc(OCC)c1O	12%	-3%	-18%	-4%	30*	12
Cc1ccc(-c2nc(Nc3ccccc3)n[nH]2)cc1	-5%	0%	1%	2%	83*	43*
CC(C)=CCc1c(O)cc(O)c2c1O[C@H](c1ccccc1)CC2=O	0%	/	/	/	/	/
CCOC(=O)C1=C[C@@H](CC)N(S(=O)(=O)c2ccc(C)cc2)[C@H]1c1cccs1	/	/	/	2%	/	/
CCCCOc1ccc(CN2CCCCC2)cc1	-2%	3%	0%	-3%	45*	17*
Cc1c(NC(=S)NC(=O)c2sc3ccccc3c2Cl)cccc1C(=O)O	-21%	-1%	3.2µM*	-11%	161*	61*
C=CCN1C(=O)/C(=C\c2ccc(OC(=O)c3ccco3)c(OC)c2)SC1=S	-2%	0%	5%	-11%	41	27*
O=C(O)[C@H]1CCC(=O)N1Cc1ccco1	3%	2%	-15%	-3%	8	-3
COc1ccc(NCc2cccn2-c2nnc(N3CCC(C)CC3)s2)c(OC)c1	/	/	-13%	-5%	/	/
O=C(Nc1nc(-c2cccs2)cs1)c1ccco1	-10%	0%	1%	-11%	91*	37*
O=[N+]([O-])c1ccc(/C=C/c2ccc3cccc([N+](=O)[O-])c3n2)cc1	-12%	4%	8%	-3%	24	22*
Cc1ccc(NC(=O)c2c(C)oc3ccc(O)c(CN4CCCCC4)c23)c(C)c1	/	/	-3%	0%	/	/
O=c1[nH]cnc2nn(-c3ccccc3)nc12	1%	-19%	1%	-10%	84*	14
Nc1nnc(SCC(=O)Nc2cccc(S(=O)(=O)N3CCCCC3)c2)s1	/	/	-5%	-5%	/	/
Cc1cc(C)c(C(=O)/C=C/c2ccc(C(C)C)cc2)c(=O)[nH]1	13%	-2%	-3%	1%	-10	-3
Cc1ccc(CSCC(=O)Nc2ccccc2F)cc1	2%	1%	-3%	-10%	68*	25*
N/C(=N\OC(=O)c1ccc(Cl)c(Cl)c1)c1cccnc1	3%	-8%	-3%	6%	41	26*
CCOC(=O)C1CCN(Cc2ccc(O)c3ncccc23)CC1	?	4%	2.8µM*	-4%	110*	22*
CC(=O)CSc1nc2c(c(=O)[nH]c(=O)n2C)n1Cc1cccc(Br)c1	0%	-5%	56µM*	-28%	-9	-2
SMILES	FBPA Giardia inh	LmPK inhibitor	Sm TGR block	Tb PYK inh	Shiga inhibitor	Cycloheximide cs
COc1cc(NS(=O)(=O)c2ccc3c(c2)CCN3S(C)(=O)=O)cc(OC)c1	/	/	6%	3%	/	/
COc1cccc(/C=N/N2CCN(c3ccccc3OC)CC2)c1	-1%	-7%	-1%	3%	+	49*
O=C(O)C1CCCCC1C(=O)Nc1ccc2c(c1)OCO2 (centres undefined)	5%	3%	-3%	-4%	-9	-1
Cc1ccc(CNC(=O)C2CCN(S(=O)(=O)c3ccc4c(c3)CC(C)N4C(=O)C3CCC3)CC2)o1 (centres undefined)	-2%	1%	40µM*	-22%	-8	1
Cc1ccc(C2=C(O)c3ccccc3C(=O)C2=O)cc1	?	-1%	-23%	3%	-5	-3
CC(=O)Nc1cccc(NC(=O)CSc2nc(=O)n(CCN3CCOCC3)c3c2CCCC3)c1	/	/	-36%	6%	/	/
CCOC(=O)c1ccccc1NC(=O)c1sc2ncn(CC)c(=O)c2c1C	/	/	3%	-3%	/	/
COc1ccc(NC(=O)CNC(=O)c2nn(-c3ccc(OC)cc3OC)c(=O)c3ccccc23)c(OC)c1	3%	0%	6%	-7%	-4	3
NC(=O)[C@H]1CCCN1C(=O)[C@H](Cc1cnc[nH]1)NC(=O)[C@@H]1CCC(=O)N1	4%	/	/	/	-5	-7
O=C(COc1ccc(Cl)cc1)N1CCCCCCC1	0%	0%	-6%	1%	7	13
O=c1oc2ccc3ccccc3c2cc1-c1nc2ccccc2o1	/	/	/	-1%	/	/
Cc1cc(=O)[nH]c(Nc2ccc(N(C)C)cc2)n1	-9%	-3%	1%	3%	-1	1
Cc1cccc(C)c1NC(=O)CCS(=O)(=O)c1ccc(Br)cc1	0%	3%	1%	3%	-5	-3
CC(C)C(=O)OCC(=O)[C@@]12OC(C3CCCCC3)O[C@@H]1CC1C3CCC4=CC(=O)C=C[C@]4(C)C3[C@@H](O)C[C@@]12C (some centres undefined)	/	/	/	-8%	/	/
Cc1ccnc(SCc2ccc([N+](=O)[O-])cc2)n1	-3%	6%	5%	2%	46	17*
CSc1nc(O)c(C(c2ccc(C)cc2)c2c(O)nc(SC)[nH]c2=O)c(=O)[nH]1	-9%	-1%	45µM*	-9%	1	5
CC(=O)c1c(C)[nH]c(C(=O)Nc2ccc3c(c2)OCCO3)c1C	?	-20%	0%	0%	99*	38*
COc1ccccc1C1=NNC(=NCc2ccccc2)SC1	-7%	-4%	7%	-26%	33*	31*
N/C(=N\OC(=O)CSc1ccccc1)c1ccc([N+](=O)[O-])cc1	0%	1%	-20%	-14%	67*	46*
CCCCSc1ncnc2[nH]ncc12	-1%	-6%	6%	-6%	25	23*
N#C/C(=C(/O)CSc1ccccn1)c1nc2ccccc2s1	11%	0%	-24%	-3%	47	25*
Cc1ccccc1Nc1cc(C)c2c(O)cccc2n1	0%	-2%	-16%	-4%	13	23*
O=C(O)C1CCC(C(=O)O)SS1 (centres undefined)	/	/	/	6%	/	/
